Out of some 200,000 compounds screened, about 4,500 (2.2%) were called active. Another 12% or so got no clear call; they are omitted. What follows is part of a selection rich in actives, with near analogues and random picks from the rest. Values without a mark were called inactive. Calls come from the whole dose curve; as a rule, active = well fitted inhibition curve with a large enough effect; inconclusive = small, poorly fitted or top-dose-only effect, or effect the other way; inactive = flat fitted curve, though single readings scatter.
Potency is the fitted concentration of half-maximal effect.

Cruzipain (Trypanosoma cruzi), sequence (P25779 123-467 limits assumed): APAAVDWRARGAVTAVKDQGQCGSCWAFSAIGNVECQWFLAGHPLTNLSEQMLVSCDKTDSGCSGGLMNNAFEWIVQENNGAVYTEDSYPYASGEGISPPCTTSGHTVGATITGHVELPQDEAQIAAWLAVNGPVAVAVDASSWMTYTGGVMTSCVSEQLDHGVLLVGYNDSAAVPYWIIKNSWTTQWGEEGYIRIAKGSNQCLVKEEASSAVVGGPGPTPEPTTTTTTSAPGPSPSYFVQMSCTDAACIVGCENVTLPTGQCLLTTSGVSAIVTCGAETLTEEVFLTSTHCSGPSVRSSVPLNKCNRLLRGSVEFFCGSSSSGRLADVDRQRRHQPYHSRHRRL

For this experiment, the target named is Cruzipain (Trypanosoma cruzi) (UniProt P25779). Nature of the experiment: qHTS Assay for Promiscuous and Specific Inhibitors of Cruzain (without detergent).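 For max response, negative = inhibition: plate controls were enzyme without inhibitor for no effect and buffer without enzyme for full effect.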 Note: nearly all actives have a fitted effect of over 40% in size. As to conditions: purified cruzain, Z-FR-AMC fluorescence, no detergent. In a few lines:
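Purified cruzain at 1.5 nM, pre-incubated 15 min with compound at room temperature in 100 mM sodium acetate pH 5.5, 5 mM DTT, 0.00005% Triton X-100. Reaction started with 2 uM Z-FR-AMC; AMC fluorescence increase over 60 s gives rate.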
(qHTS replaces the single test concentration by a dilution series.)
With `O=C(CN1CCSc2ccccc21)N1CCN(c2ccccc2)CC1`, the max response, negative = inhibition is -4.92%.

For `O=S(=O)(c1ccccc1)c1nc(-c2ccc(Cl)cc2Cl)oc1N1CCCCC1`, the max response, negative = inhibition was -16.2%.

As for `Cc1ccc(NC(=O)Cn2c(=O)n(-c3ccccc3)c(=O)c3c4c(sc32)CCCC4)cc1`, the max response, negative = inhibition is -7.31%.

For `COc1cc(NC(=O)c2nn(-c3ccc(C)cc3)c(=O)c3c2c2ccccc2n3C)cc(OC)c1OC`, the max response, negative = inhibition was -21.7%.

Take `CCS(=O)(=O)N1Cc2ccccc2CC1C(=O)Nc1nc2ccc(F)cc2s1` (configuration not stated): the Potency was 12.6 µM (active).

On to `O=C(Cc1ccc(Cl)cc1)NCC(c1cccs1)S(=O)(=O)c1ccc(Cl)cc1` (configuration not stated), for which the max response, negative = inhibition is 1.56%.

With `Cc1cc(=O)[nH]c(SCC(=O)N2c3ccccc3CC2C)n1` (configuration not stated), the max response, negative = inhibition was -2.54%.

In the case of `COc1ccc(N2CC(C(=O)NCCS(=O)(=O)N3CCN(c4ccccc4)CC3)CC2=O)cc1` (configuration not stated), the max response, negative = inhibition is 3.76%.

As to `Cc1cc(C(=O)CSc2nc(N)cc(=O)[nH]2)c(C)n1CCc1ccc(Cl)cc1`, the Potency is 12.6 µM (active).

Turning to `CCN(Cc1ccccc1)S(=O)(=O)c1ccc2c(c1)CCCN2C(C)=O`, the max response, negative = inhibition is 12.3%.

As for `O=[N+]([O-])c1ccc(N2CCN(S(=O)(=O)c3ccc4ccccc4c3)CC2)cc1NCc1ccco1`, the Potency was 7.94 µM (active).

Turning to `COc1cc(CN(CC2CCCO2)C(=O)c2ccccc2F)cc(OC)c1OC` (configuration not stated), the max response, negative = inhibition is 17.1%.

Consider `CCCCS(=O)(=O)c1oc(-c2cccs2)nc1S(=O)(=O)c1ccccc1`, for which the max response, negative = inhibition is -4.72%.

With `CCCCOc1ccc(CN2C(=O)C(=O)c3cc(Br)cc(C)c32)cc1OC`, the max response, negative = inhibition is -26.4%.

For the compound `O=C(O)c1ccc(Cn2c(SCc3ccc(F)cc3)nc3ccncc32)cc1`, the max response, negative = inhibition is 2.53%.

Turning to `O=c1cc(CN2CCN(S(=O)(=O)/C=C/c3ccccc3)CC2)c2ccc(O)cc2o1`, the max response, negative = inhibition was -11.9%.

`Cc1cccc(NC(=O)/C(=C\c2ccco2)NC(=O)c2ccccc2)c1`: the max response, negative = inhibition was 4.33%.

In the case of `CCOC(=O)c1c(NC(=S)Nc2ccccc2C)sc2c1CCC2`, the max response, negative = inhibition was -25.8%.

Take `Cc1cc(C)cc(NC(=O)CSc2oc(-c3ccccc3)nc2S(=O)(=O)c2ccc(Cl)cc2)c1`: the max response, negative = inhibition is -6.39%.

Take `Brc1ccc2c(c1)NC(c1cccnc1)=NC(c1ccccc1)=N2`: the max response, negative = inhibition was 2.72%.

In the case of `COC(=O)c1ccc(CSc2ccccc2C)o1`, the max response, negative = inhibition was -6.13%.

For `Cc1nc2nc(SCC(=O)NCc3ccco3)nn2c(C)c1Cc1ccccc1`, the max response, negative = inhibition was -3.94%.

With `N#Cc1c(NC(=O)CSc2nc3ccccc3c(=O)n2Cc2ccco2)sc2c1CCCC2`, the Potency is 10 µM (active).

As for `COc1ccccc1NC(=O)CCC(=O)N1CC(C)Oc2ccc(C)cc21` (configuration not stated), the max response, negative = inhibition was -1.12%.

`Cc1ccc2nc(S(=O)(=O)O)[nH]c2c1`: the max response, negative = inhibition is -1.87%.

Turning to `CC1(c2cccc([N+](=O)[O-])c2)CC(C)(C)N(C(=O)c2ccccc2)c2ccccc21` (configuration not stated), the max response, negative = inhibition is -29.1%.

`COC(=O)CN(C(=S)Nc1ccc(Cl)cc1)C1CC(=O)N(c2ccc(OC)cc2)C1=O` (configuration not stated): the max response, negative = inhibition was -5.17%.

On to `Cc1ccc(N2CC(C(=O)Nc3ccc(N(C)C)cc3)CC2=O)cc1Cl` (configuration not stated), for which the max response, negative = inhibition is -3.38%.

On to `O=C1OC(/C=C/c2ccccc2)=NC/1=C/c1ccco1`, for which the Potency was 3.16 µM (active).

Turning to `CC(=O)c1ccc(NS(=O)(=O)c2ccc(-c3cc(C)no3)s2)cc1`, the max response, negative = inhibition is -22.1%.

For `N/C(=N\c1nc2ccccc2o1)NC(=O)C(Cc1ccccc1)N1C(=O)c2ccccc2C1=O` (configuration not stated), the Potency is 25.1 µM (active).

As to `O=C1CCCN1CCCNc1ncnc2c1[nH]c1ccccc12`, the Potency is 20 µM (active).

On to `Cc1cccc(NC(=O)c2nnn(CC(=O)Nc3ccc(C(C)C)cc3)c2N)c1C`, for which the Potency was 20 µM (active).

For the compound `COc1ccc(NC(=O)c2ccc(OC)cc2)cc1`, the max response, negative = inhibition is -1.58%.

As to `Nc1c(C(=O)NCc2ccccc2)nnn1Cc1cccc(Cl)c1`, the max response, negative = inhibition is -27.5%.

On to `O=C(Cn1ncn2nc(-c3cccs3)cc2c1=O)NCc1cccc(Br)c1`, for which the max response, negative = inhibition was -9.74%.

For `O=C(COc1ccccc1F)OCc1cc(=O)n2nc(C3CCCCC3)sc2n1`, the max response, negative = inhibition was -11.4%.

Take `CCOC(=O)c1c(NC(=O)c2ccc(Br)o2)sc2c1CCCC2`: the max response, negative = inhibition is -20.9%.

For `Cn1c(=O)n(C)c2cc(NS(=O)(=O)c3ccc(F)cc3)ccc21`, the max response, negative = inhibition is -10.1%.

As for `CCCc1cc(=O)n2[nH]c(NCc3ccc(CC)cc3)nc2n1`, the max response, negative = inhibition is -8.1%.

As to `CCc1ccc(S(=O)(=O)c2nnn3c2nc(NCc2ccccc2OC)c2cc(Cl)ccc23)cc1`, the max response, negative = inhibition is -14.3%.

`O=C(COC(=O)c1c2c(nc3ccccc13)/C(=C\c1cccs1)CCC2)Nc1ccccc1Cl`: the Potency was 31.6 µM (active).

Turning to `O=C(Nc1ccc2c(c1)OCO2)c1sc2cc(Cl)ccc2c1Cl`, the Potency was 10 µM (active).

For `CCN(CC)c1nn2c(=O)c(C(=O)NCCc3ccccc3)cnc2s1`, the max response, negative = inhibition is -4.42%.

Regarding `CSc1nc(-c2ccccc2Cl)nc2c1Cc1c(CO)cnc(C)c1O2`, the max response, negative = inhibition was -8.02%.

Take `Cc1ccc(C(=O)NNC(=O)c2cc3cc4ccccc4nc3s2)cc1`: the Potency is 15.8 µM (active).

On to `COc1ccc(OCc2cccc(C(=O)N3CCCC3)c2)cc1`, for which the max response, negative = inhibition was 22.1%.

On to `COc1cc(OC)c(N(C)C(=O)c2cc3c(=O)oc4ccccc4c3s2)cc1Cl`, for which the max response, negative = inhibition is 6.95%.

As to `Cc1ccc(S(=O)(=O)N(Cc2nc(-c3ccc(Cl)cc3)no2)C2CCCCC2)cc1`, the max response, negative = inhibition is -17.5%.

In the case of `O=C(Nc1cccc(F)c1)c1ccc(S(=O)(=O)N2CCCC2)cc1`, the max response, negative = inhibition was 6.1%.

As for `O=C(Nc1cccc(Cl)c1)c1csnn1`, the max response, negative = inhibition is -5.33%.

For `C=C1c2cc(CC)ccc2NC(=O)N1c1ccc(C)cc1`, the max response, negative = inhibition was -5.5%.

As to `Cc1noc(C)c1COC(=O)c1cc2ccccc2cc1O`, the max response, negative = inhibition was -7.72%.

In the case of `Cc1c(C)n(Cc2ccc(Cl)cc2)c2ccc(C(=O)N3CCN(c4ccccc4F)CC3)cc12`, the Potency is 12.6 µM (active).

For `O=C(CCC(=O)N1CC2CCCN2c2ccccc21)NCc1ccccc1Cl` (configuration not stated), the max response, negative = inhibition is -16.5%.

As for `COc1ccc(CCNC(=O)CCCCn2c(=O)c3ccccc3n(Cc3ccccc3)c2=O)cc1OC`, the max response, negative = inhibition was -0.815%.

As for `Cc1ccc(CCNC(=O)c2ccc(CNS(=O)(=O)c3ccc(C)cc3)cc2)cc1`, the max response, negative = inhibition is -23%.

Take `Cc1noc(C)c1S(=O)(=O)N(CC(=O)Nc1ccc2c(c1)OCCO2)c1ccc(C(C)C)cc1`: the max response, negative = inhibition is 0.199%.

In the case of `CCOC(=O)c1c(NC(=O)c2cc(-c3ccc(Cl)cc3)on2)sc2c1CCCC2`, the max response, negative = inhibition was 3.1%.

On to `COc1ccc(CCNC(=O)CCCn2c(=O)c3ccccc3n(Cc3ccc(F)cc3Cl)c2=O)cc1OC`, for which the max response, negative = inhibition is 13.2%.

`CC(=O)c1sc(NC(=O)c2ccc(C)cc2)nc1C`: the max response, negative = inhibition is -25%.

For the compound `COc1cc(C2CC(=O)N3CN(Cc4ccccc4)CSC3=C2C#N)ccc1OCc1ccccc1` (configuration not stated), the Potency is 15.8 µM (active).

Regarding `Cc1ccccc1OCC(=O)NCC(=O)OCC(=O)c1ccc2ccccc2c1`, the Potency was 10 µM (active).

`Cc1cn(C)c(CC(=O)NCc2ccccc2)c1C(=O)O`: the max response, negative = inhibition was -3.27%.

As for `Cc1ccc(-c2nc(CS(=O)(=O)CC(=O)NCc3ccccc3Cl)c(C)o2)cc1`, the max response, negative = inhibition was -2.75%.

Consider `Cc1cccc(-n2ccnc2SCC(=O)Nc2cc(C(F)(F)F)ccc2Cl)c1`, for which the max response, negative = inhibition was -5.01%.

For `O=C(CC(NCc1cccnc1)C(=O)O)Nc1ccc(O)cc1` (configuration not stated), the max response, negative = inhibition was 7.85%.

As to `Cc1cccc(N2C(=O)c3cccnc3C2=O)c1`, the max response, negative = inhibition is -4.26%.

`O=C(Nc1nnc(SCc2ccccc2)s1)c1ccco1`: the max response, negative = inhibition is -28.7%.

Take `Cc1ccc2oc3c(c(=O)c2c1)C(c1ccc(O)cc1)N(Cc1ccc2c(c1)OCO2)C3=O` (configuration not stated): the max response, negative = inhibition is 3.18%.

As to `Cc1ccsc1C(=O)OCC(=O)c1cc2ccccc2o1`, the max response, negative = inhibition was 2.71%.

Consider `CCOC(=O)c1ccccc1NC(=O)CCc1c(C)nc2c(c1C)c(=O)n(C)c(=O)n2C`, for which the max response, negative = inhibition is -1.55%.

Consider `CNc1nc(-c2ccccc2OC)nc2ccccc12`, for which the max response, negative = inhibition is -18.4%.

For `COc1ccc(CCNC(=O)CN2CCC(n3nnc4cc(F)ccc43)CC2)cc1OC`, the max response, negative = inhibition is 14.7%.

As for `Cc1ccccc1-c1nc2cc(NC(=O)c3cccc(OCCC(C)C)c3)ccc2o1`, the max response, negative = inhibition was -8.64%.

Regarding `COc1ccc(C(=O)NNC(=S)NC(=O)c2ccccc2[N+](=O)[O-])cc1`, the max response, negative = inhibition was -1.55%.

For `Cc1ccc(C(=O)COC(=O)c2cccc(N3C(=O)c4c(C)nc5ccccc5c4C3=O)c2)cc1C`, the Potency is 7.94 µM (active).

For the compound `CCOc1ccc(Nc2oc(/C=C/c3ccc(F)cc3)nc2C#N)cc1`, the max response, negative = inhibition is -13.4%.

For `COC(=O)c1cc(NC(=O)c2sc3ccccc3c2Cl)cc(C(=O)OC)c1`, the max response, negative = inhibition is -7.2%.

In the case of `Cc1cc(NS(=O)(=O)c2ccc(NC(=O)c3ccccc3C)cc2)nc(C)n1`, the max response, negative = inhibition was 11.3%.

Consider `Cc1ccc(-n2c(/C=C/c3cccc(C(F)(F)F)c3)nc3ccccc3c2=O)cc1`, for which the max response, negative = inhibition is -0.135%.

Regarding `CCOc1ccccc1NC(=O)C1CCCN(S(=O)(=O)c2cn(C)cn2)C1` (configuration not stated), the max response, negative = inhibition is -18.2%.

As to `CC(C)Oc1c(Br)cc(Br)cc1/C=N/NC(N)=S`, the Potency is 0.158 µM (active).

For `CN1CCN(c2ccc(S(=O)(=O)Nc3ccccc3)cc2[N+](=O)[O-])CC1`, the max response, negative = inhibition is -3.45%.

On to `O=C(NCCc1ccccc1)c1ccc(OCCOc2ccccc2)cc1`, for which the Potency was 20 µM (active).

Regarding `COc1ccc(C(=O)Nc2nc(-c3ccc(OC)cc3)c(-c3ccc([N+](=O)[O-])cc3)s2)cc1`, the Potency was 7.94 µM (active).

For `Cc1ccc(-c2nc3ccccc3[nH]2)cc1N`, the max response, negative = inhibition is 0.934%.

The record behind these values is PubChem BioAssay AID1476 (National Center for Advancing Translational Sciences (NCATS), 2009).
